ALOX15 inhib = blocks human 15-lipoxygenase activity; Potency, µM (titrated, usually from 57.1 µM), for inactives: at the highest dose activity change, negative = inhibition, usual class: inhibitors; actives 1.4% (n = 74,000); purified 15hLO-1, xylenol orange hydroperoxide absorbance; P16050; further: nearly all actives have a fitted effect of over 55% in size
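Readout: Fe(III)-xylenol orange absorbance, 573-to-405 nm ratio as reaction progress. Enzyme 40 nM purified human 15hLO-1, substrate 50 uM arachidonic acid, 6 min RT after 15 min compound preincubation; Hepes pH 7.5 buffer with Triton X-100.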
Hsp90 Hop PPI = changes Hsp90-Hop TPR2A binding signal, up or down. AlphaScreen TPR2A-His6 binding biotin-Hsp90 C-terminal peptide. Potency, µM (series often up to 57 µM), without a hit: at the top dose activity change, negative = inhibition. actives 0.44% (n = 71,000); active means well fitted curve in either direction with a large enough effect; inconclusive means small, poorly fitted or top-dose-only effect, or another doubt
Bst PK mod = alters activity of Bacillus stearothermophilus pyruvate kinase; purified pyruvate kinase, luminescence ATP production; ribose 5-phosphate activator present at AC10; Potency, µM; actives 1.2% (n = 51,000); in the data active means potency below about 11 µM; inconclusive means mostly about 12 µM to 25 µM;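 the screen sought inhibitors and activators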;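 further: scaled between full activation by ribose 5 phosphate and full inhibition by luteolin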
FLuc inh = blocks Photinus pyralis firefly luciferase activity. P08659. purified firefly luciferase, luminescence, 8 min. Potency, µM (series often up to 57.1 µM), for inactives: top-dose activity change, negative = inhibition, usual class: inhibitors. actives 2.2% (n = 72,000). AID 411; further: nearly all actives have a fitted effect of over 40% in size
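Inhibition of light generation by firefly luciferase from ATP and luciferin was profiled with concentration-response curves per sample, ATP held at 10 uM within the enzyme's linear range. Plates were read by luminescence after an 8-minute ambient incubation.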
Tau fil binding = binds recombinant human tau filaments | P10636 | recombinant tau filaments, thioflavin S fluorescence, 15 h; filaments grown with octadecylsulfate alongside compound | Potency, µM (series often up to 57.1 µM), for inactives: top-dose activity change, negative = inhibition | actives 2% (n = 71,000) | AID 596;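 further: actives lower thioflavin S fluorescence by blocking filaments or displacing dye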
Target sequence (P10636 whole entry, looked up): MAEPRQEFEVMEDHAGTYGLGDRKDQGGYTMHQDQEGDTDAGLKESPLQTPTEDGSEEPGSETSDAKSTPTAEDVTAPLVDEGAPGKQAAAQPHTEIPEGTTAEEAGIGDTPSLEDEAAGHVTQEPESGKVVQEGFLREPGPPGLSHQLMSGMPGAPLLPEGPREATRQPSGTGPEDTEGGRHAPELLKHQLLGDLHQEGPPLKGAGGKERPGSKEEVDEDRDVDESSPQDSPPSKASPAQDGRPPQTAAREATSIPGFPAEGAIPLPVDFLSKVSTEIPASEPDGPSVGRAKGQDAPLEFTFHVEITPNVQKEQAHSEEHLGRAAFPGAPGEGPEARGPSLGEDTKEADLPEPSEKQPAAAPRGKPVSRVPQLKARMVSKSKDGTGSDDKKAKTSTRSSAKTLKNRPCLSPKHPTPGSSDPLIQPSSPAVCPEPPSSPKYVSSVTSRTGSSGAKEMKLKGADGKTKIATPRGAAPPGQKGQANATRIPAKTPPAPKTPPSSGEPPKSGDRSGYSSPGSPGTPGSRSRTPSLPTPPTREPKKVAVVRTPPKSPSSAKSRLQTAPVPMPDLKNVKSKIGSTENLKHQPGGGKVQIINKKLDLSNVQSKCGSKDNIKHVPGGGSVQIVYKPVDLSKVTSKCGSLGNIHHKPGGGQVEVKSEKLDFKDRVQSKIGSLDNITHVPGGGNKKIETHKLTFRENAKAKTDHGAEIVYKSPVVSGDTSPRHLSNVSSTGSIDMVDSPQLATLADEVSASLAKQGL
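ThS-based fibril read: tau 1 uM final, inducer ODS 30 uM final, 37 C for 15 h, ex 450/em 510 nm.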
ERK AVP block = inhibitors of vasopressin-stimulated ERK signaling pathway; HEK293-V1b, vasopressin-stimulated pERK AlphaScreen; AID 995; Potency, µM (titrated, usually from 57.5 µM), for the others: at the top dose activity, negative = inhibition, hits mostly inhibitors; actives 0.99% (n = 72,000); further: nearly all actives have a fitted effect of over 55% in size
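qHTS, compounds titrated on V1b-expressing HEK293 cells. Preincubation 30 min at 37C, vasopressin 25 nM for 5 min, lysis 10 min, bead incubation 5 hr at room temperature.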
* marks the source's active call; other numbers are inactive results; i = inactive; ? = inconclusive; . = not tested or not shown; [ ] = dose if it differs, or a comment. This is a sample that favours compounds with a hit; in the whole collection about 6.1% have one here. Unless noted, the call rests on the fitted dose curve; in most records, active means well fitted curve in the direction sought with a large enough effect; inconclusive means small, poorly fitted or top-dose-only effect, or another doubt; inactive means no such curve, though single readings can be large; an effect the other way counts as inactive or inconclusive. Unless noted, on the % scale 0 is the no-effect control and ±100 the full control effect; potency means the concentration at half of the fitted maximal effect.

SMILES	ALOX15 inhib	Hsp90 Hop PPI	Bst PK mod	FLuc inh	Tau fil binding	ERK AVP block
Fc1ccc(Nc2nc(-c3ccoc3)nc3ccccc23)cc1	-0.4%	-4.2%	.	0.9%[2.29 µM]	12.6µM*	-17.7%
O=C1Nc2cccnc2Sc2ccccc21	15.8µM*	-1.5%	>57	-1.1%	-4.4%	6.5%
CCC(=O)Nc1ccc2c(c1)C(=O)N(C1CCCCC1)C2=O	2.3%	-0.5%	>57	0.8%	1.1%	7.2%
C=CCC(O)CC1C2C(CC(O)CC=C)C3C1C3C2OC(C)(C)C (stereo not given)	2.7%[11.4 µM]	.	.	.	.	4.6%[11.5 µM]
C[C@H](O)[C@H](O)[C@@H](O)c1cnc2nc(N)[nH]c(=O)c2n1	.	-0.9%	.	0.3%[11.4 µM]	16.7%	.
CO[C@H]1COC(=O)[C@@H](CCSC)NC(=O)C/C=C\[C@@H](C)[C@H](OC)COC(=O)[C@@H](OCc2ccccc2)/C=C\[C@@H]1C	4.9%[11.4 µM]	.	.	0.3%[11.4 µM]	.	-9.6%[11.5 µM]
O=C(NC[C@@H](O)CO)c1c(I)c(C(=O)NC[C@@H](O)CO)c(I)c(N(CCO)C(=O)CO)c1I	1.4%[25.6 µM]	?	.	8.9%[25.5 µM]	-1.8%[25.6 µM]	8.7%[25.7 µM]
N#Cc1c(-c2ccccc2)cc(-c2ccco2)c(C#N)c1N	7.94µM*	?	.	-0.7%	42.8%	?
O=C(Nc1ccccc1C(=O)O)c1ccc2ccccc2n1	-5.6%	.	.	.	.	.
COc1ccc(CNc2ncncc2-c2ccc(N(C)C)cc2)c(OC)c1	20µM*	-27.5%	.	1.8%[2.29 µM]	?	?
COCCn1c(=O)c(-c2ccc(F)cc2)nc2cnc(OC)nc21	9.7%	-6.4%	.	0.1%[11.4 µM]	-1.9%	-6.1%
c1cncc(CNc2cc(-c3ccoc3)ncn2)c1	25.1µM*	?	.	-1.6%[2.29 µM]	104.8%	8.5%
CN=c1scc(C)n1/N=C/c1ccc(O)cc1	-20.1%	-16.2%	6.8*	12.6µM*	?	-4.4%
CCOC(=O)N1CCN(c2nc(-c3ccc(Cl)cc3)cs2)CC1	-17.5%	.	.	.	.	.
COC(=O)[C@H](C)NC(=O)C/C=C\[C@@H](C)[C@H]1C=C[C@H](O)[C@@H](CO)O1	4.1%[11.4 µM]	.	.	-0.1%[11.4 µM]	.	-0.5%[11.5 µM]
CCCN1C[C@@H](CSC)C[C@H]2c3cccc4[nH]cc(c34)C[C@@H]21	-3.3%	-10.0%	.	3.0%	58.7%	2.7%
N#Cc1c2c(c(NCc3ccco3)n3c1nc1ccccc13)CCC2	5.01µM*	?	.	-1.3%	-17.1%	34.0%
COc1ccc(-n2ncc3c(Nc4cccc(C)c4)ncnc32)cc1	.	.	i	-0.3%[25.5 µM]	.	.
CN1CCc2c(cc(O)c(O)c2Cl)[C@H](c2cccc(Cl)c2)C1	15.8µM*	12.6µM*	.	1.7%	-7.7%	6.7%
COC(=O)C1=C(C)Nc2ccc(C)cc2S1	10µM*	-5.2%[2.3 µM]	.	-17.0%	20µM*	?
Cc1ccc2cc(C)c3nnc(SCC(=O)NCc4ccco4)n3c2c1	-11.4%	-4.9%	?	2.0%	12.8%	-20.8%
CCOC(=O)Cc1nnc2c(Nc3ccc(Cl)cc3)nc3nonc3n12	-11.1%	-4.9%	>57	4.7%	15.8µM*	-15.6%
COC(=O)[C@@H]1C[C@H]1[C@@H](NC(=O)c1cccnc1)c1ccccc1	.	-4.9%	.	.	0.4%	8.4%
C=CCN1C(=O)CSC1=Nc1cccc(O)c1	3.1%	1.1%	>57	8.3%	6.4%	?
Cc1ccc(C2C3CSCC=C3C(C#N)=C(N)C2(C#N)C#N)cc1 (stereo not given)	25.1µM*	-8.3%	>57	-2.2%	97.1%	8.2%
SMILES	ALOX15 inhib	Hsp90 Hop PPI	Bst PK mod	FLuc inh	Tau fil binding	ERK AVP block
Cc1cc(C(=O)CNCc2ccco2)c(C)n1-c1ccc(F)cc1	?	-5.6%	.	25.1µM*	6.1%	-7.7%
Cc1cc(C(=O)Nc2ccccn2)cs1	5.9%	-2.5%	.	12.6µM*	-7.0%	-18.2%
Nc1ccc(N=Nc2ccc(-c3ccc(O)cc3)cc2)c2ccc(S(=O)(=O)O)cc12	-27.9%[11.4 µM]	?	.	3.16µM*	2.51µM*	-9.6%[11.5 µM]
CS(=O)(=O)N1CCC[C@@]2(CCN(C(=O)Nc3ccccc3)C2)C1	-3.2%	-1.3%	.	-1.4%[11.4 µM]	1.3%	10.2%
O=c1c(-c2ccc(O)cc2)coc2cc(O)cc(O)c12	?	-7.1%	.	0.2%	?	?
C/C(CCC(=O)OC[C@@H]1O[C@H](C#Cc2ccccc2)C=C[C@@H]1Oc1ccc(C)cc1)=N/OC[C@@H](O)COCc1ccco1	-6.0%[11.4 µM]	.	.	0.4%[11.4 µM]	.	9.2%[11.5 µM]
COc1ccc2c(c1OC)C(=O)N(c1cccc(C)c1)C2	-0.6%	-5.5%	?	7.94µM*	3.8%	-20.0%
Cc1sc(NC(=O)c2ccc(Cl)s2)c(C(N)=O)c1C	-9.0%	-3.0%	.	10µM*	84.7%	?
O=C(Nc1ccc2c(c1)OCO2)Nc1cnccn1	-4.5%	-0.6%	>57	-20.4%	5.7%	-10.1%
COCCNC(=O)c1csc2c1CCCC2	4.3%	1.3%	>57	-1.1%	0.7%	11.9%
Cc1cc([C@](C)(N)C(=O)O)ccc1P(=O)(O)O	-6.7%[25.6 µM]	4.6%	.	25.1µM*	21.0%	2.6%
COC(=O)Nc1ccc(C)cc1NC(=O)OC	2.6%	1.0%	>57	1.4%	-9.3%	-8.2%
COc1ccc(-c2cc(=O)c3c(O)cc(O)cc3o2)cc1	8.3%[25.6 µM]	-3.1%[26 µM]	.	10µM*	12.2%[25.6 µM]	?
CCOC(=O)c1c(C)cc(O)c(C=O)c1O	-4.5%	.	.	.	.	-21.8%

Screening data: PubChem, National Center for Advancing Translational Sciences (NCATS)
